Screens: PubChem, several laboratories
In the library only some 7.1% were active in any assay of this set; here they are far more common.
M1 ag = M1 muscarinic receptor agonists, primary screen, CHO-M1 cells, Fluo-4 calcium, agonist mode. Fluo-4 calcium fluorescence; active compounds read high. B-score at 10 µM. hit rate 3% among 64,000. Muscarinic acetylcholine receptor M1. AID 626, 2007;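 active means fluorescence rise, raw or as B-score row- and column-corrected plate score, outside the 99.7% band of its plate's samples, either direction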
M1 antag = antagonists of rat M1 muscarinic receptor. Muscarinic acetylcholine receptor M1 (Rattus norvegicus), P08482. CHO-M1 cells, Fluo-4 calcium, ACh EC80 antagonist mode; active compounds read low. B-score at 10 µM. hit rate 3.4% among 64,000;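 active means calcium fluorescence response, raw or row-and-column corrected B-score, differing from the plate sample mean either way at a set confidence level, mostly lower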
Pyk2 oligo antag = antagonists of Pyk2 self-association, primary screen, Q293 cells, FERM NanoBiT luminescence, HTS; Protein-tyrosine kinase 2-beta (Homo sapiens), Q14289; active compounds read low; z-score (the deposit names both 25 µM and 10 µM); hit rate 0.83% among 99,000;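 active means Z-score of -3 or lower, scaled per plate to the spread of control and sample wells; inactive means z-score above -3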;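 further: negative z-score means lost luminescence so less FERM oligomerization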
Cav32 inh = Cav3.2 calcium influx blockers – cell-based, Fluo-4 calcium fluorescence, FDSS, MLSMR library, primary screen | B-score at 10 µM | Voltage-dependent T-type calcium channel subunit alpha-1H (Homo sapiens), O95180 | Cav3.2-expressing cells; active compounds read low | hit rate 4% among 100,000;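 active means single-dose well whose peak fluorescence ratio is a statistical outlier from its plate by either plate-standardised score or position-corrected B-score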
Numbers without * were called inactive; nt = no result given.

SMILES	M1 ag	M1 antag	Pyk2 oligo antag	Cav32 inh
Cc1noc(C)c1CSc1nnc2c(C)cc3ccccc3n12	1.7*	-0.46	nt	nt
CC(=O)OCc1c(C(F)(F)F)nn(C)c1Oc1cccc(C(F)(F)F)c1	nt	nt	0.23	-4.2*
CC(c1ccccc1)C1C(C#N)=C(N)SC(N)=C1C#N (centres undefined)	0.18	0.27	-0.29	-5*
CCOC(=O)c1cnn(CCOC(=O)C2CC2)c1NC(=O)C1CC1	nt	nt	0.08	-3.6*
O=C(Cn1cnc2ccccc2c1=O)N(Cc1ccco1)c1ccc(O)cc1	-1.5	-0.38	-1.7	0.41
COc1ccc(NC(=O)c2cn(-c3ccccc3)nc2-c2cc3ccccc3o2)cc1	nt	nt	-4.5*	-0.44
CCCCc1cc(=O)oc2cc(OCC(=O)N(CC)CC)ccc12	-0.21	0.72	-0.44	0.75
Cc1occc1-c1nnc(SCC(=O)NCCc2ccccc2)n1Cc1ccccc1	-0.44	-0.53	-0.11	-5*
Cc1nc(Nc2nc(-c3ccccc3)cc(=O)[nH]2)nc2ccccc12	-0.1	-0.46	-3	-0.22
Cn1c(=O)c2c(nc(NCc3ccc4c(c3)OCO4)n2C)n(C)c1=O	-0.48	0.43	0.23	-0.036
CCCCCNCc1cccc(Br)c1	nt	nt	-0.83	0.26
CCCCSc1nc(N)c(C#N)c(-c2cccs2)c1C#N	0.76	-0.18	-3.8*	0.65
CC(=O)Nc1ccc(Nc2c3c4c(cccc4n(C)c2=O)C(=O)c2ccccc2-3)cc1	nt	nt	-2.2	nt
COc1ccc(C(c2nnnn2C2CCCCC2)N2CCN(c3ccccc3)CC2)cc1 (centres undefined)	-0.63	0.52	nt	nt
CCN(CC)c1nc(N)c2c(N)n(-c3ccccc3C)c(=S)c(C#N)c2c1C#N	-0.29	-1.5	-3.7*	0.3
COCCn1c(SCc2ccc(C(=O)OC)o2)nc2cc(Cl)ccc2c1=O	0.64	-0.38	-1.6	-3.9*
O=C(NCCCN1CCCC1=O)Nc1ccc(F)c(Cl)c1	nt	nt	0.8	0.21
CCOC(=O)c1cc2sccc2n1CC(=O)N1CCCc2ccccc21	2.2	-0.66	-2.9	-3.8*
COC(=O)C1=C(C)NC(C)=C(C(=O)OC)C1c1cc2ccc(C)cc2[nH]c1=O	0.18	0.031	0.96	-0.23
CC(C)(C)OC(=O)NCCc1nnc(SCc2ccc(Cl)cc2Cl)o1	nt	nt	-0.27	-5.2*
C/C=C/C=C\C(=O)Nc1cccc(C2=NOC3(C2)C[C@@H](C(N)=O)N(C(=O)c2cc([N+](=O)[O-])cc([N+](=O)[O-])c2C)C3)c1 (some centres undefined)	nt	nt	nt	0.63
CCOC(=O)c1c(C)[nH]c(C)c1C(=O)Cn1nnc(-c2ccccc2C)n1	-0.038	-1.7	-1.8	-10*
CCN=C1SC(C(=O)Nc2ccccc2)CC(=O)N1CC (centres undefined)	nt	nt	0.5	-0.13
COc1cccc(C(C)NC(=O)Nc2cccc(C(F)(F)F)c2)c1 (centres undefined)	nt	nt	-2.1	-8.3*
O=C(Nc1nccs1)C1CCN(S(=O)(=O)c2c(Cl)cccc2Cl)CC1	nt	nt	-1.3	-2.4
SMILES	M1 ag	M1 antag	Pyk2 oligo antag	Cav32 inh
O=C(O/N=C1\CCCCC1c1ccc([N+](=O)[O-])cc1[N+](=O)[O-])c1c(F)cccc1F (centres undefined)	nt	nt	0.7	-1.3
COC(=O)C(Cc1cnc(Cl)s1)(C(=O)OC)c1ccc(C(F)(F)F)cc1[N+](=O)[O-]	nt	nt	-2	-8.6*
CN(C)c1nc(NCc2ccccc2)nc(SCC(=O)Nc2ccc(Cl)c(Cl)c2)n1	nt	nt	0.51	-4.1*
CCn1c(CC(=O)Nc2cccc(Cl)c2Cl)nnc1SCCOc1ccc(OC)cc1	nt	nt	1.4	-0.029
COC(=O)c1ccc(CN(c2ccc(C)cc2)S(=O)(=O)c2ccc3c(c2)OCCO3)o1	1.1	-0.43	-3.3*	0.36
CC(C)(C)C(=O)c1no[n+]([O-])c1/C(=N/O)C(C)(C)C	-0.67	-0.1	-0.76	-7.9*
C=CCn1c(SCC(N)=O)nnc1-c1cc(Br)ccc1O	-0.13	0.099	0.3	0.88
Cc1noc(C)c1S(=O)(=O)N1CCCC(C(=O)NCCC2=CCCCC2)C1 (centres undefined)	0.051	-0.012	0.18	0.62
CCSc1nc(N2CCOCC2)c2c(c1C#N)CCCC2	0.3	0.23	-2.3	-2.1
CCOC(=O)C1=C(c2ccccc2)Nc2ncnn2C1c1cccc(OC)c1OC (centres undefined)	1.2	0.082	-1.1	3.4*
COc1ccc(S(=O)(=O)N(C)CC(=O)Nc2ccc3c(c2)OCO3)cc1	nt	nt	0.24	0.032
Cc1cc(C)nc(SCc2nnc(SCC(=O)Nc3nc(-c4ccccc4)cs3)n2C)n1	nt	nt	0.66	-2.3
CCc1ccccc1N(CC)C(=O)CCc1nc(-c2ccc(C)cc2)no1	-0.26	0.079	-3*	-2.8
N#Cc1nc(COc2ccc(Br)cc2)oc1N1CCN(Cc2ccccc2)CC1	-0.58	-0.18	0.74	-7.8*
C=CCOc1c(Br)cc(CNc2ccc(NC(=O)CCC)cc2)cc1OCC	nt	nt	1.4	-5.4*
COC(=O)C1=C(C)N(CCc2ccc(OC)c(OC)c2)C(=O)/C1=C\N(C)C	nt	nt	0.54	-0.81
C=CCOc1ccc(Br)cc1/C=N/O	nt	nt	-1.1	-3.9*
Cc1ccc(-n2c(Cc3cccn3C)nnc2SCC(=O)Nc2nnc(C)s2)cc1	-0.57	0.058	-0.01	-0.53
CCCN1C(=O)/C(=C/c2ccc(N3CCCC3)c(C)c2)NC1=S	nt	nt	-0.08	-7.1*
CCOC(=O)N1CCN(C2OC(=O)c3ccccc32)CC1 (centres undefined)	32*	-2*	0.91	0.0066
CCn1c(SCC(=O)OC)nnc1C1CCCCC1	nt	nt	-0.88	nt
C=CCNC(=O)C1CC2Cn3c(nc4cc5ccccc5cc43)C2N1C (centres undefined)	nt	nt	nt	0.23
CCN(C(=O)CSc1ncccc1C(=O)OC(C)C)c1cccc(C)c1	nt	nt	-0.78	-5.6*
O=S(=O)(Nc1nccs1)c1ccc(Cl)cc1	nt	nt	0.3	-3.4*
COc1cc(C)c(S(=O)(=O)n2ccc(C)n2)cc1C	0.21	-0.18	0.6	-2.1
SMILES	M1 ag	M1 antag	Pyk2 oligo antag	Cav32 inh
CCn1c(SCC(=O)Nc2nc(C)cs2)nnc1-c1ccoc1C	nt	nt	-0.8	0.034
Cc1cc(NC(=O)CSc2cn(CCNC(=O)c3ccc(Cl)cc3)c3ccccc23)no1	0.88	0.56	nt	-6.1*
CN(c1ccc([N+](=O)[O-])cc1/C=N/NC(=O)COc1ccccc1)C1CCCCC1	nt	nt	-0.53	nt
C[C@H]1COc2c(N3CCN(C)CC3)c(F)cc3c(=O)c(C(=O)O)cn1c23	nt	nt	nt	0.19
CC(=O)c1ccc(OC(=O)C2c3ccccc3Oc3ccccc32)cc1	nt	nt	1.4	-1
O=C(CSc1nnc(-c2ccc(Cl)cc2)n1Cc1ccco1)NCc1ccc2c(c1)OCO2	nt	nt	0.41	-5.3*
